From PubChem BioAssay (NCATS)
“And” between values parts separate entries of the source, which are not always exact repeats. Identical values can stand only once. Inconclusive results are not listed. The source made the active and inactive calls. The call rests on the fitted dose curve; in most records, active means well fitted curve in the direction sought with a large enough effect; inconclusive means small, poorly fitted or top-dose-only effect, or another doubt; inactive means no such curve, though single readings can be large; an effect the other way counts as inactive or inconclusive. Numbered stars: 1 amine (or outer) side, 2 acyl side, 3 side chain; on linkers, the order of the positions; unused ones are H or OH. Bridge positions count the residues as written; N and C are the ends. Square brackets hold non-standard residues; d marks the D form. Peptide text beside a SMILES is read from it. * marks the point of attachment. ξ: configuration not given here. ξhTyr(3S-OH,4S-OH,3'-OSO3H) = NC(C(=O)O)[C@H](O)[C@@H](O)c1ccc(O)c(OS(=O)(=O)O)c1; Orn(4R-OH,5R-OH) = O=C([C@H](C[C@@H](O)[C@@H](O)N[*:3])N[*:1])[*:2]; X6 = CCCCCOc1ccc(-c2cc(-c3ccc(C(=O)*)cc3)no2)cc1; X7 = C[C@H]1CN([*:1])C(C(=O)[*:2])[C@H]1O; ξGln(3R-OH) = NC(=O)C[C@@H](O)C(N)C(=O)O; ξPro(4R-OH) = O=C(O)C1C[C@@H](O)CN1; ξThr(3R) = C[C@@H](O)C(N)C(=O)O; pGlu = O=C1CC[C@@H](C(=O)O)N1; Thz = O=C(O)[C@@H]1CSCN1

Experiments:
[1] = biological target: Cellular tumor antigen p53 (Homo sapiens) (UniProt P04637); assay: Primary qHTS for small molecule compounds that upregulate eGFP-tagged delta133p53alpha (in N-terminal) cells. (AID 2060322); settings: NCI-H358 eGFP-delta133p53alpha fluorescence, 24 h; activation: active compounds read high; further: nearly all actives have a fitted effect of over 75% in size; further: potency means the concentration at half of the fitted maximal effect;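 on activation: cells pre-induced with doxycycline then dosed without doxycycline; series mostly up to about 56 µM; 0% = DMSO vehicle and 100% = reference activator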
Cellular tumor antigen p53 (Homo sapiens), sequence (P04637 whole entry, looked up): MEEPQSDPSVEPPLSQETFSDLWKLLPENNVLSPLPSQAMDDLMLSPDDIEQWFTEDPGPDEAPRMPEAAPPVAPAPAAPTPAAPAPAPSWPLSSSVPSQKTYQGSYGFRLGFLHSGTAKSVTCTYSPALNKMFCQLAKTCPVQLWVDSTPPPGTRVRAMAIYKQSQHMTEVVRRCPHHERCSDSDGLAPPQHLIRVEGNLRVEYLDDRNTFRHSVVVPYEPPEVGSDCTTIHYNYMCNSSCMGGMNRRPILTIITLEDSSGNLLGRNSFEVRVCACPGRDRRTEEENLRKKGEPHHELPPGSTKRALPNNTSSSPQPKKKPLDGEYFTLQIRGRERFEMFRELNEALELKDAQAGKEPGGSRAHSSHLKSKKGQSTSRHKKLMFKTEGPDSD
Outline: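 NCI-H358 cells pre-induced 24 h with 10 ng/ml doxycycline for eGFP-delta133p53alpha, plated dox-free and exposed 24 h at 37C to titrated compounds. Fixed, Hoechst-stained; gated GFP peak intensity by laser scanning cytometry, normalized to DMSO (0%) and 57.5 uM 5-azacytidine (100%).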

[2] = biological target: Aldehyde dehydrogenase, mitochondrial (Homo sapiens) (UniProt P05091); assay: qHTS for Inhibitors of the Aldehyde Dehydrogenase Family (ALDH2) Primary screen (AID 2061308);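 further: plate controls were vehicle for no effect and reference inhibitor for full effect; nearly all actives have a fitted effect of over 55% in size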
[3] = biological target: Retinaldehyde dehydrogenase 3 (Homo sapiens) (UniProt P47895); assay: qHTS for Inhibitors of the Aldehyde Dehydrogenase Family (ALDH1A3) Validation screen (AID 2061312); further: on the % scale 0 is the no-effect control and ±100 the full control effect; nearly all actives have a fitted effect of over 45% in size
[4] = biological target: Retinaldehyde dehydrogenase 3 (Homo sapiens) (UniProt P47895); assay: qHTS for Inhibitors of the Aldehyde Dehydrogenase Family (ALDH1A3) Primary screen (AID 2061315);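 further: plate controls were DMSO vehicle for no effect and reference inhibitor for full effect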

C[C@@H](NC(=O)[C@H](O)c1cc(F)cc(F)c1)C(=O)N[C@@H]1C(=O)N(C)c2ccccc2-c2ccccc21
inactive: activation [1] -6.21% | Potency [2] | Potency [3] | Potency [4]

CCN1C[C@H](C)n2c(c(O)c3c(=O)n(Cc4ccc(F)c(Cl)c4)nc(C(=O)NC)c32)C1=O
inactive: activation [1] -11.2% and 13.4% and -6.68% | Potency [2] | Potency [3] | Potency [4]

c1ccc(Nc2nc3c(s2)CCCc2[nH]ncc2-3)nc1
inactive: activation [1] 8.59% | Potency [2] | Potency [3] | Potency [4]

O=C(OC(C(F)(F)F)C(F)(F)F)N1CCN(Cc2cccc(Oc3ccccc3)c2)CC1
inactive: activation [1] 1.43% | Potency [2] | Potency [3] | Potency [4]

CC1CC(OC(=O)C(O)c2ccccc2)CC(C)(C)C1 (stereo not given)
inactive: activation [1] 1.43% | Potency [2] | Potency [3] | Potency [4]

CC(C)(C)c1cc(Br)cc([C@H](CC(=O)O)NC(=O)CNC(=O)c2cc(O)cc(NC3=NCC(O)CN3)c2)c1 (stereo not given in full)
inactive: activation [1] -5.25% | Potency [2] | Potency [3] | Potency [4]

O=C(NC1CCN(CC(F)(F)F)CC1)c1ccc(-c2cccc(F)c2)nc1
inactive: activation [1] -16.7% | Potency [2] | Potency [3] | Potency [4]

CC(Cc1cc2c(c(C(N)=O)c1)N(CCCO)CC2)NCCOc1ccccc1OCC(F)(F)F (stereo not given)
inactive: activation [1] 5.25% | Potency [2] | Potency [3] | Potency [4]

CCOc1ccc(-c2nc(-c3cccc4c3CCC4NCCO)no2)cc1OCC (stereo not given)
inactive: activation [1] -0.955% | Potency [2] | Potency [3] | Potency [4]

Cc1ccc(C)c(OCCn2cc(C(=O)O)c3ccccc32)c1
inactive: activation [1] 7.16% | Potency [2] | Potency [3] | Potency [4]

O=C(NCCCN1CCC2(CC1)OCc1ccccc12)[C@H]1CCCN1Cc1ccccc1
inactive: activation [1] 0.477% | Potency [2] | Potency [3] | Potency [4]

COc1cccc(OC)c1-c1nc(C(=O)N[C@@H](CC(C)C)C(=O)O)cn1-c1ccnc2cc(Cl)ccc12
inactive: activation [1] -8.59% | Potency [2] | Potency [3] | Potency [4]

Oc1ccc([C@H]2COc3cc(O)ccc3C2)cc1
inactive: activation [1] -10.5% | Potency [2] | Potency [3] | Potency [4]

Cc1nc2cc(-c3cc(F)cc(C#N)c3)ccc2s1
inactive: activation [1] -1.91% | Potency [2] | Potency [3] | Potency [4]

CC[C@@H](N)CNc1ccnc(-c2cc(-c3cnn(C)c3)ccc2O)n1
active: Potency [1] 6.75 µM
inactive: Potency [2] | Potency [3] | Potency [4]

CN1CCN(c2nc(-c3ccc(C(=O)NC4(C(=O)NCC#N)CCCCC4)cc3)cs2)CC1
inactive: activation [1] -19.1% | Potency [2] | Potency [3] | Potency [4]

O=C1CC[C@@H](C(=O)N2CSC[C@H]2C(=O)O)N1 ([pGlu]-[Thz]-OH)
inactive: activation [1] 1.43% | Potency [2] | Potency [3] | Potency [4]

CCCCCOc1ccc(-c2cc(-c3ccc(C(=O)N[C@H]4C[C@@H](O)[C@@H](O)NC(=O)C5[C@@H](O)[C@@H](C)CN5C(=O)C([C@H](O)CC(N)=O)NC(=O)C([C@H](O)[C@@H](O)c5ccc(O)c(OS(=O)(=O)O)c5)NC(=O)C5C[C@@H](O)CN5C(=O)C([C@@H](C)O)NC4=O)cc3)no2)cc1 (stereo partly drawn) (X6-[Orn(4R-OH,5R-OH)][ξThr(3R)][ξPro(4R-OH)][ξhTyr(3S-OH,4S-OH,3'-OSO3H)][ξGln(3R-OH)][X7]; lactam 1-C)
inactive: activation [1] -0.955% | Potency [2] | Potency [3] | Potency [4]

C[C@@H]([C@@H](O)c1ccc(O)cc1)N1CCC(O)(c2ccccc2)CC1
inactive: activation [1] 5.25% | Potency [2] | Potency [3] | Potency [4]

CN(C)CCC(CSc1ccccc1)Nc1ccc(S(=O)(=O)NC(=O)c2ccc(N3CCN(Cc4ccccc4-c4ccc(Cl)cc4)CC3)cc2)cc1[N+](=O)[O-] (stereo not given)
active: Potency [1] 16.9 µM
inactive: Potency [2] | Potency [3] | Potency [4]

CC(C)(C)c1ccc(CNC(=S)NCc2ccc(NS(C)(=O)=O)c(F)c2)cc1
inactive: activation [1] -6.68% | Potency [2] | Potency [3] | Potency [4]

C=C(F)c1sc(CNCCCNc2cc(=O)c3ccccc3[nH]2)c(C)c1Br
inactive: activation [1] 18.1% | Potency [2] | Potency [3] | Potency [4]

COC(=O)C(CC1CCCC1)c1ccc(S(C)(=O)=O)cc1 (stereo not given)
inactive: activation [1] 0.955% | Potency [2] | Potency [3] | Potency [4]

CC(=O)NCC(=O)N1C2CCC1c1cc(Nc3ncc(C(F)(F)F)c(NC4CCC4)n3)ccc12 (stereo not given)
active: Potency [1] 3.79 µM
inactive: Potency [2] | Potency [3] | Potency [4]

C[C@@H](O[C@H]1OCCN(Cc2nn(P(=O)(O)O)c(=O)[nH]2)[C@H]1c1ccc(F)cc1)c1cc(C(F)(F)F)cc(C(F)(F)F)c1
inactive: activation [1] 10% | Potency [2] | Potency [3] | Potency [4]
